Assay results as given in the supplement of paper PMC6555819.

Experiments:
Assay in all cases: PBM binding z-score (relative to random genomic background probes); higher = stronger binding; sequences stand for … in GC…GCGATTGACAGCGTAGAATGAAGG
[1] = tested on: FXR:RXRa (NR concentration 270 nM, RXRa partner concentration 90 nM)
Summary of the method: (§1)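 Custom Agilent 4×180K protein-binding microarrays carried double-stranded probes. Their 34-nt variable regions held direct-repeat seeds, single-nucleotide variants, half-site ablations and random human genomic background sequences. Arrays were incubated 1 h with ligand-free nuclear receptor dimers in PBS pH 7.4, 2% milk, 0.02% Triton X-100, 1 mM DTT, 0.2 mg/mL BSA and 0.4 mg/ml salmon testes DNA. Antibodies against each partner (one per run) detected binding, and scanned fluorescence was regression-normalized. Binding z-scores use random background probes as reference.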

[2] = tested on: LXRa:RXRa (NR concentration 270 nM, RXRa partner concentration 90 nM)
Summary of the method: as §1

[3] = tested on: LXRa homodimer (NR concentration 270 nM)
Summary of the method: as §1

[4] = tested on: LXRb:RXRa (NR concentration 270 nM, RXRa partner concentration 90 nM)
Summary of the method: as §1

[5] = tested on: LXRb homodimer (NR concentration 270 nM)
Summary of the method: as §1

[6] = tested on: PPARa:RXRa (NR concentration 270 nM, RXRa partner concentration 90 nM)
Summary of the method: as §1

[7] = tested on: PPARg:RXRa (NR concentration 180 nM, RXRa partner concentration 90 nM)
Summary of the method: as §1

[8] = tested on: PPARg:RXRa 270nM:90nM, anti-RXR (NR concentration 270 nM, RXRa partner concentration 90 nM)
Summary of the method: as §1

[9] = tested on: PPARg:RXRa 30nM:10nM, anti-RXR (NR concentration 30 nM, RXRa partner concentration 10 nM)
Summary of the method: as §1

[10] = tested on: PPARg:RXRa 90nM:30nM, anti-RXR (NR concentration 90 nM, RXRa partner concentration 30 nM)
Summary of the method: as §1

[11] = tested on: PPARg:RXRa DBDmut IVT, anti-RXR (DBD mutation: RXRa K156A/R161A, NR concentration 270 nM, RXRa partner concentration 90 nM)
Summary of the method: as §1

[12] = tested on: PPARg:RXRa IVT, anti-PPARg (NR concentration 270 nM, RXRa partner concentration 90 nM)
Summary of the method: as §1

[13] = tested on: PPARg DBDmut:RXRa IVT, anti-PPARg (DBD mutation: PPARg1 K132A/R137A, NR concentration 270 nM, RXRa partner concentration 90 nM)
Summary of the method: as §1

[14] = tested on: PPARg DBDmut IVT, anti-PPARg (DBD mutation: PPARg1 K132A/R137A, NR concentration 270 nM)
Summary of the method: as §1

[15] = tested on: PPARg homodimer (NR concentration 180 nM)
Summary of the method: as §1

[16] = tested on: PXR:RXRa (NR concentration 270 nM, RXRa partner concentration 90 nM)
Summary of the method: as §1

[17] = tested on: PXR homodimer (NR concentration 270 nM)
Summary of the method: as §1

[18] = tested on: RARa homodimer (NR concentration 270 nM)
Summary of the method: as §1

[19] = tested on: RARb:RXRa (NR concentration 270 nM, RXRa partner concentration 90 nM)
Summary of the method: as §1

[20] = tested on: RARa:RXR (NR concentration 270 nM, RXRa partner concentration 90 nM)
Summary of the method: as §1

| Sequence | PBM binding z-score [1] | PBM binding z-score [2] | PBM binding z-score [3] | PBM binding z-score [4] | PBM binding z-score [5] | PBM binding z-score [6] | PBM binding z-score [7] | PBM binding z-score [8] | PBM binding z-score [9] | PBM binding z-score [10] | PBM binding z-score [11] | PBM binding z-score [12] | PBM binding z-score [13] | PBM binding z-score [14] | PBM binding z-score [15] | PBM binding z-score [16] | PBM binding z-score [17] | PBM binding z-score [18] | PBM binding z-score [19] | PBM binding z-score [20] |
| --- | --- | --- | --- | --- | --- | --- | --- | --- | --- | --- | --- | --- | --- | --- | --- | --- | --- | --- | --- | --- |
| CCTAGCAGGCCAGGGTCACCCAAGCATTTCGCTT | 2.7 | 1.95 | -0.482 | 2.3 | -1.1 | 3.82 | 1.34 | 2.02 | -0.0989 | 1.43 | -0.0206 | 1.79 | -0.767 | -1.42 | 1.59 | 3.36 | -0.361 | -0.318 | 3.12 |  |
| CGTCCAAGGTAAGAGAGGTCAGTGAATGCCGAGT | 1.6 | 2.42 | 1.66 | 1.72 | -0.936 | 2.53 | 0.401 | 1.2 | -0.312 | 0.249 | 0.589 | 0.75 | -1.12 | -1.45 | 1.77 |  | 1.61 | 0.562 |  | 3.12 |
| CAGACTAGGTCAAAGGTCAAAGTCGAGCCAACCA | 8.06 | 6.96 | 4.82 | 7.09 | 2.54 | 7.49 | 13.9 | 10.9 | 13.4 | 13.3 | 7.65 | 8.8 | 3.31 | 3.18 | 5.71 | 7.16 | 1.95 | 2.03 | 5.64 |  |
| CGTCAAAGTTCAACTAATGTAACGTAAAGCACGC | 7.05 | 6.09 | 4.93 | 4.21 | 2.34 | 4.77 | 4.72 | 5.26 | 2.95 | 4.56 | 0.546 | 1.56 | 0.963 | 2.3 | 3.42 | 4.97 | 5.1 | 2.42 | 5.23 |  |
| CCTACGGGGCCAAAGGTCATTGATTCCAATGCTC | 5.67 | 5.59 | 4.4 | 5.16 | 0.715 | 6.04 | 11 | 9.49 | 8.43 | 11.1 | 1.49 | 5.33 | -0.65 | -0.159 | 5.46 | 6.24 | 2.59 | 2.51 | 4.72 |  |
| CGTCCAAGGTCAAAGGTCAGTAAAGAGATGACGG | 8.12 | 6.87 | 3.18 | 6.62 | 2 | 7.32 | 10.8 | 9.28 | 7.89 | 9.37 | 4.06 | 5.78 | 0.533 | 0.691 | 4.4 | 7.16 | 1.34 | 4.03 | 5.99 |  |
| CCTAGTTGGCCAAGGTCACACACGCTATAGGTAC | 3.78 | 3.61 | 1.6 | 3.73 | 0.597 | 3.8 | 2.42 | 2.88 | 0.959 | 1.94 | 1.76 | 2.66 | 0.582 | 0.0264 | 2.66 | 3.85 | 1.93 | 1.5 | 3.8 |  |
| CCAGAAAGGTGAAAGGTAACTCAGTCTGGTACGC | 2.31 | 2.14 | -0.21 | 2.12 | -0.446 | 5.13 | 6.55 | 6.26 | 4.77 | 6.27 | 4.19 | 4.68 | 0.791 | 0.428 | 1.51 | 2.26 | 0.172 | 0.674 | 3.3 |  |
| CGGCCAAGGTCAAAGGTCAGTGAAGAGATGACGG | 8.62 | 7.07 | 2.81 | 6.59 | 1.33 | 7.11 | 10.8 | 8.98 | 8.13 | 9.65 | 3.94 | 5.66 | 0.246 | -0.114 | 7.63 | 7.3 | 1.98 | 4.91 | 6.06 |  |
| TCTCGGAGGTCACGAAGGTCAGAGCTTTCCAGAG | 7.49 | 6.31 | 3.52 | 5.6 | 0.683 | 6.27 | 7.7 | 7.54 | 4.57 | 6.59 | 4.48 | 6.17 | 0.14 | -0.128 | 4.35 |  | 9.02 | 1.11 |  | 6.63 |
| GCTTACGGGTCAAAGGTTATAGTATGAATAGAAT | 6.98 | 5.83 | 0.73 | 5.84 | 0.6 | 6.76 | 11.2 | 9.15 | 8.51 | 9.75 | 4.49 | 5.45 | 1.28 | 1.07 | 1.98 | 6.29 | 0.804 | 0.757 | 4.25 |  |
| AGTCAAAGTTCATCTTGGTAACGTAAGATATGCT | 6.87 | 5.48 | 5.97 | 4 | 2.25 | 4.58 | 6.07 | 6 | 3.31 | 5.53 | 0.418 | 2.63 | 0.383 | 1.1 | 2.64 | 4.92 | 6.26 | 1.55 | 4.95 |  |
| ATATGTAGGTTACATGCGGGTCATTCAGGCTATG | 2.21 | 4.55 | 0.959 | 2.66 | 0.785 | 4.22 | 5.9 | 5.3 | 2.6 | 4.65 | 7.67 | 7.33 | 2.78 | 2.03 | 1.57 |  | 1.11 | 0.618 | 2.01 | 3.24 |
| ACTAGTGGGTCAGCTGAGGTCACACACAATTCGG | 4.98 | 5.49 | 2.88 | 4.54 | 0.173 | 4.9 | 6.38 | 5.68 | 3.12 | 4.86 | 6.51 | 6.96 | 1.71 | 0.986 | 4.18 |  | 1.68 | 1.85 | 4.45 | 5.69 |
| ATACCAAGGTCATCGTGAGGTCGTTGATACTAAC | 7.59 | 6.05 | 4.44 | 5.33 | 1.71 | 5.74 | 6.03 | 5.6 | 2.72 | 4.27 | 2.34 | 4.3 | 2.33 | 1.42 | 4.01 |  | 5.81 | 1.56 | 5.36 | 6 |
| AGAATGAGGTTATACGTAGGTCAGGGAAGAAAGT | 3.33 | 4.18 | 1.07 | 3.2 | 0.0984 | 4.04 | 2.84 | 2.74 | 0.859 | 2.05 | 3.82 | 2.92 | 1.18 | 0.81 | 3.44 |  | 0.992 | 0.747 | 3.19 | 4.71 |
